# These assays gave more results; the selection is not random.
# Molecular target: Pyruvate kinase PKM (Homo sapiens) (UniProt P14618)
# Assay: Confirmation Concentration-Response Assay for Activators of Human Muscle isoform 2 Pyruvate Kinase: for Probe SAR.
# Assay type: functional; call rule not given here
# Chain of Pyruvate kinase PKM (Homo sapiens) (P14618 2-531 limits assumed): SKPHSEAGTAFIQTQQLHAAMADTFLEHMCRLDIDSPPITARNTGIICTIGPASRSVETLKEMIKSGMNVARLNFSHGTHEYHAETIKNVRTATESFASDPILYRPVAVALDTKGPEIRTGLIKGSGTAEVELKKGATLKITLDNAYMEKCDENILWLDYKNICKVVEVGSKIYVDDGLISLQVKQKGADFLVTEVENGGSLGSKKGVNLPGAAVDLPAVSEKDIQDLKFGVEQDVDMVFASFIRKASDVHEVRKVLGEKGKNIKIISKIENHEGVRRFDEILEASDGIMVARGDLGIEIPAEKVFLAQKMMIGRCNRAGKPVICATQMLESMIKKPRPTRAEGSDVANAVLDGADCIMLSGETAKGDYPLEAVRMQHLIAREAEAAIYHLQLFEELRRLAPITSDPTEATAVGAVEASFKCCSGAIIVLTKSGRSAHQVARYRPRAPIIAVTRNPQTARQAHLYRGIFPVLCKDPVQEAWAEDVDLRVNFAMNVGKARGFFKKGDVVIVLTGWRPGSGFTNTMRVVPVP
smiles,measurement,value
C[N+](C)(C)c1cccc(S(=O)(=O)N2CCCN(S(=O)(=O)c3ccc4c(c3)OCCO4)CC2)c1,Potency,16.3 µM (active)

# Reference: ChEMBL document CHEMBL1201862, “PubChem BioAssay data set” (2004)
